Results on eight compounds are retold here after PubChem BioAssay (NCI).

Experiment in all cases: NCI-60 one-dose screen, 48 h (100 = growth as untreated, 0 = no growth, -100 = all killed)
Holding throughout (conditions): 10 µM unless noted

For assay [1], the system named is HCT-15 colon.
Assay [2] has as its system HT29 colon.
Assay [3] relates to SNB-75 CNS.
In assay [4] the test system is SNB-19 CNS.
Assay [5] relates to U251 CNS.
Assay [6] has as its system PC-3 prostate.
Assay [7] has as its system SK-MEL-5 melanoma.
The test system of assay [8] is UACC-62 melanoma.
In assay [9] the test system is LOX IMVI melanoma.
Assay [10] concerns SK-MEL-28 melanoma.
The subject of assay [11] is SK-MEL-2 melanoma.
Assay [12] concerns EKVX NSCLC.
In assay [13] the test system is SN12C renal.
Assay [14] deals with UO-31 renal.
For assay [15], the system named is TK-10 renal.
For assay [16], the system named is ACHN renal.
Assay [17] concerns CAKI-1 renal.
The subject of assay [18] is CCRF-CEM leukemia.
For assay [19], the system named is MOLT-4 leukemia.
Assay [20] deals with A498 renal.

Each structure is given as a SMILES string. About 83,000 compounds went through this panel and 20% of them were active in at least one assay; those are over-represented in the sample as a whole.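 Assay: single dose, 48 h. Readout: percent growth (0 = no net growth; negative = cell death). Active: <10.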 Values without a mark were called inactive. Active and inactive are the calls of the source.

As for `CC(=O)O[C@H]1Cc2c([nH]c3ccccc23)[C@@H](c2ccc(Cl)cc2)N1C(=O)CCNC(C)(C)C`, the growth is 69.9% in [1]; 29% in assay [2]; 42.6% in [3]; 69.3% in assay [4]; 50.6% in [5]; 36.3% in [6]. Besides, the growth in assay [7] is -79.5% (active); in [8] it was 53.1%; in assay [9] it was 25.6%; in assay [10], 8.92% (active); in assay [11] it was 79.4%; in assay [12], 67.2%. In addition, the growth is 58.4% in [13]; 23.7% in [14]; 94.5% in [15]; 64.5% in assay [16]; 63.6% in assay [17]; 41% in [18]. Moreover, the growth in assay [19] was 28.6%.
Turning to `Cn1c(-c2c(N)n(CCCN3CCOCC3)c3nc(C#N)c(C#N)nc23)nc2ccccc21`, the growth in [1] is 67.1%; in assay [2] it was 68%; in [3], 38.4%; in assay [4], 76.1%; in assay [5], 67.8%; in assay [6] it was 35.5%. The growth in assay [7] was 92.9%; in assay [8], 77.2%; in [9], 67.7%; in assay [10] it was 59.1%; in [11], 109%; in assay [12], 66.3%. In addition, the growth was 40.5% in assay [13]; 12.4% in [14]; 46.8% in [15]; -79.1% (active) in [16]; 57.6% in [17]; 90.6% in assay [20]. In assay [19], the growth was 31.5%.
`O=C(Cc1ccc(/C=C/C(=O)c2nccs2)cc1)Nc1ccccc1`: the growth in assay [1] is 78.4%; in assay [2], 72.7%; in assay [3], 108%; in assay [4] it was 84.8%; in assay [5], 47.7%; in assay [6], 91.7%. Moreover, the growth was 88.8% in assay [7]; 83.9% in assay [8]; 72.4% in assay [9]; 105% in assay [10]; 105% in [11]; 103% in assay [12]. The growth in [13] was 91.9%; in assay [14], 89.1%; in assay [15] it was 98.8%; in assay [16], 96.5%; in [17], 99.9%; in [18] it was 14.4%. In addition, the growth in [19] was 6.27% (active).
With `COC(=O)CNC(=O)[C@]12CCC(C)(C)C[C@H]1C1=CC[C@@H]3[C@@]4(C)Cc5c([nH]c6ccccc56)C(C)(C)[C@@H]4CC[C@@]3(C)[C@]1(C)CC2`, the growth is 87.7% in assay [1]; 81% in [2]; 87.6% in [3]; 92.2% in assay [4]; 82.3% in assay [5]; 74.4% in assay [6]. Further, the growth is 98.1% in [7]; 81.7% in assay [8]; 94% in assay [9]; 96.7% in [10]; 77.3% in assay [11]; 88.6% in assay [12]. In addition, the growth was 89.8% in assay [13]; 65.3% in assay [14]; 90.3% in assay [15]; 49.1% in assay [16]; 71.2% in assay [17]; 87.3% in [18]. The growth in [19] is 63.6%.
For the compound `COc1ccc(CC(C)=C(c2ccc(OCCN3CCCCCC3)cc2)c2ccc(OCCN3CCCCCC3)cc2)cc1`, the growth in [1] was -95.9% (active); in [2], -85% (active); in assay [3] it was -92.9% (active); in assay [4] it was -95% (active); in assay [5], -91.4% (active); in [6], -87.2% (active). The growth in assay [7] is -97.9% (active); in assay [8], -97.1% (active); in assay [9], -100% (active); in assay [10] it was -99.1% (active); in assay [11], -82.2% (active); in [12], -93.6% (active). Moreover, the growth in [13] is -92.4% (active); in [14], -98.8% (active); in assay [15], -87.3% (active); in assay [16], -100% (active); in [17], -92.5% (active); in assay [18] it was -57.9% (active). Besides, the growth in assay [19] was -67.5% (active).
For the compound `Cc1ccc(S(=O)(=O)Nn2c3c(cc(-c4nc5ccccc5s4)c2=O)CCCCCC3)cc1`, the growth is 97% in assay [1]; 112% in assay [2]; 91.9% in [3]; 99.2% in assay [4]; 99.9% in assay [5]; 99.7% in assay [6]. Further, the growth in assay [7] is 96.2%; in assay [8] it was 84.4%; in assay [9] it was 95.9%; in assay [10], 110%; in [11] it was 99.2%; in assay [12], 92.5%. The growth in [13] is 95.9%; in [14] it was 78.9%; in assay [15], 111%; in assay [16], 97.5%; in [17], 86.6%; in assay [18], 105%. Further, the growth in [19] was 100%.
Regarding `ClC1=C(Br)C(Br)(Br)C(=C(Br)Br)C1(Br)Br`, the growth is 79.2% in [1]; 82.5% in [2]; 96.6% in assay [3]; 93.9% in [4]; 94.5% in [5]; 82.8% in assay [6]. Further, the growth in [7] is 92.6%; in assay [8], 81.2%; in [9] it was 77.9%; in assay [10], 102%; in [11], 110%; in [12] it was 111%. Also, the growth in [13] is 95.5%; in assay [14], 71.7%; in [15] it was 80.4%; in assay [16], 78.6%; in assay [17], 61.3%; in assay [18], 25.1%. Moreover, the growth in assay [19] is 74.5%.
Turning to `COc1ccc2[nH]c(=O)c(CN3CCN(c4nccc(-c5ccc(Cl)cc5)n4)CC3)cc2c1`, the growth is 91.8% in assay [1]; 78.2% in assay [2]; 99.9% in assay [3]; 78.8% in [4]; 81.2% in assay [5]; 73.6% in [6]. The growth in assay [7] is 94.6%; in [8] it was 94.4%; in assay [9] it was 99.6%; in assay [10] it was 95.8%; in assay [11], 93.1%; in assay [12] it was 96.4%. Further, the growth in [13] is 88.8%; in [14], 80.7%; in assay [15], 104%; in assay [16], 81.9%; in assay [17], 86.7%; in assay [18], 85.1%. Further, the growth in assay [19] is 75.5%.
